Consider 26 compounds from PubChem BioAssay AID686979 (National Center for Advancing Translational Sciences (NCATS), 2013).

SMILES strings stand for the structures. About 50,000 (12%) of roughly 420,000 compounds were called active. Entries that show only a call come without a potency. About 26% were inconclusive and are not listed. Calls come from the whole dose curve; as a rule, active = well fitted inhibition curve with a large enough effect; inconclusive = small, poorly fitted or top-dose-only effect; inactive = flat fitted curve, though single readings scatter. Only a selection was taken, and actives are over-represented in it overall.
Potency is the fitted concentration of half-maximal effect.

The assay in a line: qHTS for Inhibitors of human tyrosyl-DNA phosphodiesterase 1 (TDP1): qHTS in cells in presence of CPT. Note: nearly all actives have a fitted effect of over 55% in size. The settings on record: chicken DT40 Tdp1-/-;hTDP1 cells + 20 nM CPT, ATP luminescence, 48 h; series mostly up to 46.2 µM. In short, it runs like this:
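Chicken DT40 Tdp1-/- cells stably complemented with human TDP1 were seeded at 400 cells/well in medium containing 20 nM camptothecin, exposed to pin-transferred compounds, and grown at 37 °C for at least 48 hr. Viability was read as ATP luminescence.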
For the compound `CCN(CC(=O)NCc1ccc(Cl)cc1)C(=O)CSc1ccccc1`, the Potency entry was “inactive”.

In the case of `CCCc1nn2c(=O)cc(COC(=O)c3ccc(NC(=O)C(C)Oc4ccccc4)cc3)nc2s1` (stereo unspecified), the Potency result is “inactive”.

With `O=C(Nc1ccc(F)cc1)C(=O)c1cn(CC(=O)N2CCOCC2)c2ccccc12`, the Potency entry is “inactive”.

Take `COC(=O)C(Cc1c[nH]c2ccccc12)NC(=O)CCNC(=O)c1ccco1` (stereo unspecified): the Potency result is “inactive”.

On to `O=C(Nc1ccc2nc(SCC(=O)N3CCc4ccccc43)sc2c1)c1ccccc1F`, for which the Potency result is “inactive”.

Take `C=CC1C(OC2OC(CO)C(O)C(O)C2O)OC=C(C(=O)OC)C1CC1CC(=O)CC(CC(=O)CCc2ccc(O)cc2)O1` (stereo unspecified): the Potency result was “inactive”.

Take `CCOc1ccc(N(CC(=O)NCCc2ccc(OC)cc2)S(C)(=O)=O)cc1`: the Potency entry was “inactive”.

On to `CCOc1ccc(C2c3[nH]c4ccccc4c3CCN2Cc2cccn2-c2ncccn2)cc1` (stereo unspecified), for which the Potency was 20.6 µM (active).

On to `COCCn1cnc2c1c(=O)n(Cc1ccc(Br)cc1)c(=O)n2Cc1ccccc1`, for which the Potency entry is “inactive”.

For `O=C(CCc1nnc2ccc(NCCCN3CCCC3=O)nn12)NCc1ccccc1Cl`, the Potency result was “inactive”.

Consider `Cc1cc(C)c(C#N)c(SCc2[nH]nc3c2C(c2ccccc2)C(C#N)=C(N)O3)n1` (stereo unspecified), for which the Potency entry is “inactive”.

In the case of `CCCSc1nc2[nH]ncc2c(=O)[nH]1`, the Potency result was “inactive”.

`COC(=O)c1ccccc1NC(=O)CSc1ccccn1`: the Potency result is “inactive”.

As for `COc1ccccc1NC(=S)N1CCN(C(c2ccccc2)c2ccccc2)CC1`, the Potency was 16.4 µM (active).

Turning to `Cc1ccccc1NC(=O)C(C)OC(=O)CCC(=O)N(CC(C)C)c1c(N)n(CC(C)C)c(=O)[nH]c1=O` (stereo unspecified), the Potency result was “inactive”.

For `CC(=O)c1ccc(N2CCN(C(=O)CCc3ccccc3)CC2)cc1`, the Potency result is “inactive”.

Consider `CCCCC(CCCC)c1ccc(C=Nc2ccc(/C=C/c3ccnc4ccccc34)cc2)cc1`, for which the Potency is 17.8 µM (active).

As to `Nc1ccc2nn(-c3ccc(Cl)cc3)nc2c1`, the Potency was 6.51 µM (active).

For the compound `CCn1cc(/C=C(\NC(=O)c2ccc(C)cc2)C(=O)NCCN2CCOCC2)c2ccccc21`, the Potency result is “inactive”.

`CCc1ccc(N(CC(=O)Nc2sc3c(c2C(=O)OC)CCCC3)S(C)(=O)=O)cc1`: the Potency is 23.1 µM (active).

With `COCCNC(=S)N1CCN(C)CC1`, the Potency entry was “inactive”.

`CCOC(=O)c1c(NC(=O)c2cccs2)sc(C)c1C`: the Potency result was “inactive”.

On to `COc1ccc(C(=O)OC(C)C(=O)NC2CCCC2)cc1S(=O)(=O)N1CCOCC1` (stereo unspecified), for which the Potency result is “inactive”.

With `COc1ccc(C(CNC(=O)c2cc3c(s2)CCCC3)N2CCOCC2)cc1` (stereo unspecified), the Potency entry is “inactive”.

For `CN1CCN(C(=O)/C(=C\c2ccc3c(c2)OCO3)NC(=O)c2cccs2)CC1`, the Potency entry was “inactive”.

Take `O=C1NC(c2ccccc2)Cc2ccncc21` (stereo unspecified): the Potency result was “inactive”.
